Bioassay records from PubChem BioAssay.
Only some compounds are listed: those with a hit (about 17% of all), similar ones and a draw of the others.
ATXN2 expr inh: ATXN2 expression inhibition. HEK-293 ATXN2-luciferase reporter, luminescence, 24 h. Potency, µM (titrated, usually from 57 µM), for the others: at the highest dose activity change, negative = inhibition, hits mostly inhibitors. actives 0.72% (n = 360,000). AID 1745845; also: % is scaled to controls: 0 for no effect and ±100 for the full control effect; nearly all actives have a fitted effect of over 55% in size
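qHTS (up to 57 uM final) was run with 24 h compound exposure of reporter cells at 37 °C. Each well was multiplexed: SteadyGlo luminescence measured ATXN2-luciferase expression after a fluorogenic Gly-Phe-AFC viability readout (25 uM final).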
DT40 TDP1 no CPT: qHTS for Inhibitors of human tyrosyl-DNA phosphodiesterase 1 (TDP1): qHTS in cells in absence of CPT; DT40 Tdp1-/- hTDP1 cells, no CPT, ATP luminescence, 48 h; Potency, µM (highest dose often 46.2 µM), without a hit: at the highest dose activity change, negative = growth inhibition, most hits filed as inhibitors; actives 15% (n = 420,000); AID 686978, 2013; also: % is scaled to controls: 0 for no effect and ±100 for the full control effect; nearly all actives have a fitted effect of over 55% in size
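Chicken DT40 Tdp1-/- cells stably complemented with human TDP1 were seeded at 400 cells/well with DMSO in place of 20 nM camptothecin. After compound pinning, cells grew at least 48 hr at 37 °C; viability read by CellTiter-Glo luminescence.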
HepG2 tox: kills HepG2 cells in TGF-b inhibitor counter-screen. Potency, µM (doses to about 46.1 µM), without a hit: at the top dose activity change, negative = cytotoxicity, most hits filed as cytotoxic. actives 0.76% (n = 410,000). HepG2 CAGA-GFP viability, ATP luminescence, 18 h
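CellTiter-Glo luminescence gave cytotoxicity after 18 hours at 37 degrees C. The cells were HepG2 CAGA-GFP in 1% FBS DMEM, stimulated with 500 pg/mL TGF-beta after compound addition. %Activity was normalised to no-cell wells (complete cell-killing) and DMSO (no toxicity), and curves were fitted and classified.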
ATXN viability: reduces viability in counter-screen for ATXN expression inhibitors | S2 cells (HEK-293 line with an ATXN2-luciferase reporter) viability, CellTiter-Fluor protease fluorescence, 24 h | Potency, µM (series often up to 56.7 µM), actives largely listed as cytotoxic | actives 0.49% (n = 400,000) | AID 651635; also: nearly all actives have a fitted effect of over 40% in size
TGFb SMAD3 inh: blocks TGF-b signaling. HepG2 CAGA-GFP TGF-b/SMAD3 reporter, GFP fluorescence, 18 h; TGF-beta stimulated, 500 pg/mL final. Potency, µM (titrated, usually from 46.1 µM), without a hit: top-dose activity, negative = inhibition, usual class: inhibitors. actives 1.2% (n = 410,000). AID 588855; also: % is scaled to controls: 0 for no effect and ±100 for the full control effect; nearly all actives have a fitted effect of over 65% in size
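GFP signal (ex488/em500-530) from TGF-beta-stimulated HEPG2 CAGA-GFP cells, 500 pg/mL final, 18 h at 37 degrees C in DMEM plus 1% FBS, normalized to unstimulated and DMSO-stimulated controls.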
DT40 TDP1 CPT: growth inhibition of DT40 Tdp1-/-;hTDP1 cells with camptothecin (screen for TDP1 inhibitors) | AID 686979 | actives 12% (n = 420,000) | chicken DT40 Tdp1-/-;hTDP1 cells + 20 nM CPT, ATP luminescence, 48 h | Potency, µM (titrated, usually from 46.2 µM), inactives show at the top dose activity change, negative = growth inhibition, most hits filed as inhibitors; also: % is scaled to controls: 0 for no effect and ±100 for the full control effect; nearly all actives have a fitted effect of over 55% in size
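Cell growth measured by CellTiter-Glo luminescence after a minimum 48 h, 37 C compound exposure with 20 nM CPT in Tdp1-knockout DT40 cells stably expressing hTDP1, seeded 400/well; qHTS titration format.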
Active calls of the source: *; i = inactive; ? = inconclusive; · = no result given; [ ] = another dose, or the depositor's remark. Calls follow the shape of the dose curve; as a rule, active = well fitted curve in the direction sought with a large enough effect; inconclusive = small, poorly fitted or top-dose-only effect, or another doubt; inactive = no such curve, though single readings can be large; an effect the other way counts as inactive or inconclusive. Potency is read from the fitted curve at half-maximal effect.

SMILES	ATXN2 expr inh	DT40 TDP1 no CPT	HepG2 tox	ATXN viability	TGFb SMAD3 inh	DT40 TDP1 CPT
O=C(NCC1(c2ccccc2)CCCC1)C1(c2ccccc2)CCCC1	-14.7%	?	-12.5%	i	?	?
O=C(c1ccc(S(=O)(=O)Nc2cccc(C(F)(F)F)c2)cc1)N1CCN(c2ccccc2O)CC1	-11.5%	23.1µM*	-22.4%	i	?	?
CCOc1ccc(C(=O)Nc2cccc(NC(=O)c3ccc(Cl)cc3Cl)c2)cc1	·	20.6µM*	-64.4%	·	11.2µM*	?
N#CC1c2ccccc2C=CN1C(=O)N(c1ccccc1)c1ccccc1 (stereo unspecified)	?	?	11.2µM*	?	8.91µM*	?
COc1ccc([C@H]2CC(=O)C=C(c3cccc(Br)c3)C2)cc1	10.5%	?	-6.9%	i	?	?
CC(=O)Nc1ccc(S(=O)(=O)NCCC(=O)NCc2ccco2)cc1	·	-4.4%	-5.5%	i	-18.2%	-4.6%
CC1(C(=O)NS(C)(=O)=O)CCN1C(=O)Cc1ccc(Cl)cc1Cl (stereo unspecified)	9.2%	6.7%	1.4%	i	-6.9%	2.7%
O=C1CCCN1c1ccc(S(=O)(=O)NCCOc2ccccc2)cc1	-18.4%	11.2µM*	-14.8%	i	-7.7%	?
Cc1cccc(C)c1OCC(=O)N1CC2(C)CC1CC(C)(C)C2 (stereo unspecified)	-6.2%	14.1µM*	-38.3%	?	-17.0%	?
O=S(=O)(Nc1ccc(-c2ccc3nncn3n2)cc1)c1ccccc1Cl	9.3%	-10.0%	0.4%	i	0.6%	?
CN(CC(=O)Nc1ccccc1N1CCOCC1)S(=O)(=O)c1ccc(F)cc1	-13.1%	18.4µM*	-13.4%	i	-3.3%	18.4µM*
C[C@H](CO)N1C[C@H](C)[C@@H](CN(C)C(=O)c2cc(-c3ccccc3)on2)OCc2cn(nn2)CCCC1=O	0.6%	13.1%	2.1%	i	1.5%	-1.7%
Cn1nc(C2CC2)cc1NC(=O)C1(C)CCN1C(=O)Cc1ccc(-c2ccccc2)cc1 (stereo unspecified)	?	20.6µM*	-50.7%	?	6.4%	20.6µM*
Cc1cc(C)cc(C(=O)NC(=S)Nc2ccc(-c3cc4ccccc4oc3=O)cc2)c1	6.31µM*	?	1.0%	?	2.0%	?
N#CC(C#N)=C1NC2(CCCCC2)Cc2ccccc21	·	-0.1%	43.3%	i	33.3%	-12.8%
CN(C(=O)COC(=O)CCCN1C(=O)c2cccc3cccc(c23)C1=O)C1CCS(=O)(=O)C1 (stereo unspecified)	-9.3%	-14.8%	-2.5%	i	-19.9%	-10.2%
Cc1cccc(-c2cc(=O)c3cc(Br)ccc3o2)c1	·	-8.3%	·	·	·	25.6%
CC(C)=CCC(C)(C)/C=N/NC(N)=O	3.9%	7.7%	10.9%	i	5.0%	2.0%
CN(C)CCCN(Cc1ccccc1)C(=S)NCc1ccccc1	·	?	-8.5%	i	12.2%	-24.5%
CC(=O)N(C)c1ccc(NC(=O)Cc2cccc3ccccc23)cc1	21.0%	-24.4%	-7.3%	i	17.2%	10.6%
COc1ccc(C(=O)Nc2cccc(-c3ccc(N4CCOCC4)nn3)c2)cc1OC	32.2%	9.2µM*	-39.2%	i	?	18.4µM*
CC(C)Cn1c(N)c(C(=O)COC(=O)CC23CC4CC(CC(C4)C2)C3)c(=O)n(C)c1=O	?	7.31µM*	-2.8%	?	0.0%	7.31µM*
O=C(NCCCc1ccccc1)C1CCN(C(=O)N2CCOc3ccc(Cl)cc32)CC1	·	14.6µM*	-21.0%	·	?	16.4µM*
Cc1ccc(Cn2c(O)c(N=O)c3ccccc32)cc1	1.8%	-10.6%	-34.7%	?	-23.2%	33.6%
N=c1ccn2c(n1)OCC1C2O[C@@H](O)[C@H]1O (stereo partly specified)	·	0.146µM*	·	·	·	0.13µM*
CCCC[C@@H](CNC)NC[C@H](Cc1ccc(O)cc1)NCCc1ccc(OCC)cc1	?	3.26µM*	12.6µM*	?	?	5.17µM*
